DT40 TDP1 CPT – qHTS for Inhibitors of human tyrosyl-DNA phosphodiesterase 1 (TDP1): qHTS in cells in presence of CPT. chicken DT40 Tdp1-/-;hTDP1 cells + 20 nM CPT, ATP luminescence, 48 h. Potency, µM (series often up to 46.2 µM), actives largely listed as inhibitors. 12% of 420,000 active. AID 686979, 2013; also: nearly all actives have a fitted effect of over 55% in size
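Chicken DT40 Tdp1-/- cells complemented with human TDP1, 400 cells/well, exposed to compounds plus 20 nM camptothecin for at least 48 h at 37 C; viability read as ATP content by CellTiter-Glo luminescence.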
ELG1 repair inh – qHTS screen for small molecules that inhibit ELG1-dependent DNA repair in human embryonic kidney (HEK293T) cells expressing luciferase-tagged ELG1; 2.3% of 330,000 active; AID 504467, 2011; HEK293T ELG1-luciferase reporter, luminescence, 16 h; DNA damage induced by 5-fluorouridine; Potency, µM (titrated, usually from 46.1 µM), hits mostly inhibitors; also: nearly all actives have a fitted effect of over 55% in size
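In this reporter screen, reduction of luminescence relative to DMSO vehicle indicated activity. Compounds and 5-fluorouridine were added together to 2,000 cells per well, incubated for 16 hr at 37 °C, then developed with ONE-Glo.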
IL-1B inflam inh – qHTS for Inhibitors of Inflammasome Signaling: IL-1-beta AlphaLISA Primary Screen | THP-1 LPS/ATP IL-1B secretion, AlphaLISA, 16 h; hits give low values | activity change, % at 57.5 µM | 4.7% of 360,000 active | AID 743279, 2014; in the data active = activity change below about -50%; inconclusive = mostly about -30% to -49%
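THP-1 cells pretreated 1 hr with compounds (up to 57.5 uM final), then stimulated with LPS (250 ng/mL final) plus ATP (1.25 mM final); secreted IL-1B measured by AlphaLISA after 16 hr, decreased signal indicating inhibition.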
HT1080-NT tox – qHTS for induction of synthetic lethality in tumor cells producing 2HG: qHTS for the HT-1080-NT fibrosarcoma cell line; HT-1080-NT fibrosarcoma viability, CellTiter-Glo ATP luminescence, 48 h; Potency, µM (top dose mostly 46.1 µM), usual class: cytotoxic; 1.6% of 360,000 active;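 also: NT is the 2HG producing partner of a matched IDH1 knockdown line; nearly all actives have a fitted effect of over 55% in size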
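A 48-hour cytotoxicity screen used HT-1080-NT cells plated 2 hours before compound delivery. ATP-based CellTiter-Glo luminescence measured viability, normalized to DMSO and no-cell controls.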
DT40 TDP1 no CPT – qHTS for Inhibitors of human tyrosyl-DNA phosphodiesterase 1 (TDP1): qHTS in cells in absence of CPT | DT40 Tdp1-/- hTDP1 cells, no CPT, ATP luminescence, 48 h | Potency, µM (series often up to 46.2 µM), most hits filed as inhibitors | 15% of 420,000 active; also: nearly all actives have a fitted effect of over 55% in size
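Cells were dispensed at 400 per well, compounds added by pin tool, plates incubated ≥48 hr at 37 °C, then CellTiter-Glo added for 30 min at room temperature before luminescence reading. Line: DT40 Tdp1-/- complemented with hTDP1; camptothecin omitted.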
HT1080 IDH1KD tx – qHTS for induction of synthetic lethality in tumor cells producing 2HG: qHTS for the HT-1080-IDH1KD cell line. HT-1080 IDH1 knockdown viability, ATP luminescence, 48 h. Potency, µM (doses to about 46.1 µM), hits mostly cytotoxic. 2% of 360,000 active. AID 686971, 2013
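% activity derives from luminescence (CellTiter-Glo), normalised to DMSO and no-cell wells. HT-1080-IDH1KD cells, 750/well, had 48 h compound exposure at 37 °C.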
Each line names hits and unclear results; the compound was inactive in the other large screens. This is a sample that favours compounds with a hit; in the whole collection about 19% have one here. Unless noted, calls follow the shape of the dose curve; as a rule, active = well fitted curve in the direction sought with a large enough effect; inconclusive = small, poorly fitted or top-dose-only effect, or another doubt; inactive = no such curve, though single readings can be large; an effect the other way counts as inactive or inconclusive.

O=C(NC1CC1)c1cc(=S)[nH]c2ccccc12	ELG1 repair inh inconclusive
CC(C)COc1ccc(C(=O)N(CC(=O)Nc2ccccc2C(F)(F)F)Cc2ccco2)cc1	DT40 TDP1 CPT inconclusive, IL-1B inflam inh -72, HT1080-NT tox inconclusive, DT40 TDP1 no CPT inconclusive
CCCCC(=O)NC(=S)Nc1cccc(NC(=O)CC)c1	none
Cc1ccccc1CN(C)CCS(=O)(=O)c1cc(Cl)ccc1Cl	DT40 TDP1 CPT inconclusive, IL-1B inflam inh inconclusive, HT1080-NT tox 16µM, DT40 TDP1 no CPT inconclusive, HT1080 IDH1KD tx 13µM
CCCN(CCC)C(=O)CSc1nc2n[nH]c(C)c2c(=N)n1-c1ccc(OC)cc1	DT40 TDP1 CPT 13µM, ELG1 repair inh inconclusive, DT40 TDP1 no CPT 10µM
NC(=S)N/N=C1/CCSc2ccc3ccccc3c21	DT40 TDP1 CPT 3.66µM, ELG1 repair inh inconclusive, IL-1B inflam inh -94.8, HT1080-NT tox 25.9µM, DT40 TDP1 no CPT 2.59µM, HT1080 IDH1KD tx inconclusive
CCOC(=O)c1cnc2c(Cl)cc(Cl)cc2c1Nc1ccccc1OC	none (no result: ELG1 repair inh, IL-1B inflam inh, HT1080-NT tox, HT1080 IDH1KD tx)
O=C(Nc1ccc(F)cc1F)c1cc(Cl)sc1Cl	ELG1 repair inh inconclusive
CC(C)Cc1cc(C(=O)Nc2ccc3c(c2)OCO3)no1	ELG1 repair inh inconclusive, HT1080-NT tox inconclusive, HT1080 IDH1KD tx 5.2µM
C/C(=N\n1c(C)nc2ccccc2c1=O)c1ccc(N)cc1	DT40 TDP1 CPT inconclusive, DT40 TDP1 no CPT 18.4µM (no result: ELG1 repair inh)
COc1cc(CCCN2CCNC[C@@H]2c2ccccc2)cc(OC)c1OC	none
CCOc1ccc(NC(=O)CSc2nc(-c3ccc(OC)cc3)nc3c2Cc2c(CO)cnc(C)c2O3)cc1	none (no result: ELG1 repair inh, IL-1B inflam inh, HT1080-NT tox, HT1080 IDH1KD tx)
COc1cc(OC)nc(Nc2nc(C(N)Cc3ccc(Cl)cc3)cs2)n1 (stereo unspecified)	DT40 TDP1 CPT 23µM, IL-1B inflam inh -89, HT1080-NT tox 23µM, DT40 TDP1 no CPT 15µM, HT1080 IDH1KD tx inconclusive (no result: ELG1 repair inh)
CCN1/C(=C/C=C/c2sc3ccccc3[n+]2CC)Sc2ccccc21	DT40 TDP1 CPT 0.184µM, ELG1 repair inh inconclusive, IL-1B inflam inh -104.8, HT1080-NT tox 1.64µM, DT40 TDP1 no CPT 0.146µM, HT1080 IDH1KD tx 1.46µM
O=C(O)c1ccc(-n2nncc2-c2ccccc2)cc1	none
CCn1c2ccccc2c2cc(CN3CCN(Cc4ccccc4C)CC3)ccc21	DT40 TDP1 CPT 16µM, DT40 TDP1 no CPT inconclusive (no result: ELG1 repair inh, IL-1B inflam inh, HT1080-NT tox, HT1080 IDH1KD tx)
N/C(=N\OC(=O)CSc1ccccc1)c1ccncc1	ELG1 repair inh inconclusive
Cc1nc(NC(=O)c2ccccc2)sc1-c1csc(NCc2ccco2)n1	DT40 TDP1 CPT 23µM, ELG1 repair inh 15µM, HT1080-NT tox inconclusive, DT40 TDP1 no CPT 23µM, HT1080 IDH1KD tx inconclusive
CC(C#N)Sc1nnc(Nc2ccccc2)s1 (stereo unspecified)	DT40 TDP1 no CPT 18.4µM
COc1ccc(S(=O)(=O)NCc2ccc(C(=O)NCCCN3CC(C)CC(C)C3)cc2)cc1 (stereo unspecified)	DT40 TDP1 CPT inconclusive, DT40 TDP1 no CPT inconclusive
CCNC(=O)N(C)c1c(CC)nc2ccc(C(=O)Nc3cccc(OCC(=O)N(C)C)c3)cn12	none (no result: ELG1 repair inh)
CCc1nc2ccc(C(=O)NCCCN(C)C)cn2c1N(C)CCCc1ccccc1	DT40 TDP1 CPT inconclusive, HT1080-NT tox 18µM, DT40 TDP1 no CPT inconclusive, HT1080 IDH1KD tx 23µM (no result: ELG1 repair inh)
Cc1ccccc1C(=O)NC1(C(F)(F)F)C(=O)Nc2c1c(=O)[nH]c(=O)n2CCc1ccccc1 (stereo unspecified)	none (no result: ELG1 repair inh, IL-1B inflam inh, HT1080-NT tox, HT1080 IDH1KD tx)
C=CCc1cc(Cl)ccc1OCCOCCNC(C)CC (stereo unspecified)	DT40 TDP1 CPT inconclusive, IL-1B inflam inh -78.0, HT1080-NT tox 16.4µM, DT40 TDP1 no CPT inconclusive, HT1080 IDH1KD tx inconclusive
COc1ccccc1NC(=O)c1c(NC(=O)c2ccccc2F)sc2c1CCC2	none (no result: ELG1 repair inh, IL-1B inflam inh, HT1080-NT tox, HT1080 IDH1KD tx)
